# How the values were obtained:
# Experiment in all cases: DAPPL (digital affinity profiling via proximity ligation, sequencing); 10 mM Tris-HCl pH 7.5, 50 mM NaCl, 1 mM DTT, 4% glycerol, room temperature, 30 min; GST-TFs on glutathione beads, 16-mer random dsDNA library, 0.1% formaldehyde crosslink after washing; high values mean tight binding
# [1] = target: T1, FLI1 (Homo sapiens, UniProt Q01543 1-452); settings: protein: recombinant; tags: N-terminal GST; dsDNA, one strand shown
# T1 sequence: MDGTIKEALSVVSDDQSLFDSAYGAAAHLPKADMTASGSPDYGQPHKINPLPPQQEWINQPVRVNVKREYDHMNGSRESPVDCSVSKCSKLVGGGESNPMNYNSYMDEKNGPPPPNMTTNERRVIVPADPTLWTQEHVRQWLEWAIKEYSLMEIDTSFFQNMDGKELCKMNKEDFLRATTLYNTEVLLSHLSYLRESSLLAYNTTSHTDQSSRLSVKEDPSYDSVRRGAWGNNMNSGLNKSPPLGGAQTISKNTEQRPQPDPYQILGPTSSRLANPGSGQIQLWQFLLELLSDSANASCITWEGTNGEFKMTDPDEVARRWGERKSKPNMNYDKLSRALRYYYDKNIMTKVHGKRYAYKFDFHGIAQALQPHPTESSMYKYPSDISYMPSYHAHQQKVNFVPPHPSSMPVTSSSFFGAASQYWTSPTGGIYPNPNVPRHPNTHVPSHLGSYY
# Summary of the method: (§1)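 A tag-only sample was pooled with DNA-barcoded human transcription factors that had been expressed in yeast as GST fusions and captured on glutathione beads. The pools were incubated for 30 min at room temperature with 200 nmole of a random double-stranded 16-mer DNA library in Tris/NaCl/DTT/glycerol buffer, then washed, crosslinked with 0.1% formaldehyde, proximity-ligated (BsaI/T4 ligase, 1 h, 37 °C), PCR-amplified and sequenced on an Illumina NextSeq500. Binding signal is each hexamer's read frequency for a factor divided by its frequency for the tag-only sample.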
# [2] = target: T2, ELK1 (Homo sapiens, UniProt P19419 1-428); settings: protein: recombinant; tags: N-terminal GST; dsDNA, one strand shown
# T2 sequence: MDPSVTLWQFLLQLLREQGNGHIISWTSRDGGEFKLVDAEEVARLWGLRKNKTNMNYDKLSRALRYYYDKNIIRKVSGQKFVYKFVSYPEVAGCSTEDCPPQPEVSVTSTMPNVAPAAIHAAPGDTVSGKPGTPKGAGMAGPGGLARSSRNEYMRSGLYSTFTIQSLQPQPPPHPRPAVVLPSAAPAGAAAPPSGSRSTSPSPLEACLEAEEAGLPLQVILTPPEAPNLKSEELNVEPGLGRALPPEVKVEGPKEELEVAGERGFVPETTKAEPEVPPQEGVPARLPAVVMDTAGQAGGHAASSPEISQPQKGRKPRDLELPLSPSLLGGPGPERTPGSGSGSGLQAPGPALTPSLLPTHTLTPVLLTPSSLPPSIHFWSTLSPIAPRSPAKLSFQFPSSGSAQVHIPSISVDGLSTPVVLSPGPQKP
# Summary of the method: as §1
# [3] = target: T3, GABPA (Homo sapiens, UniProt Q06546 1-454); settings: protein: recombinant; tags: N-terminal GST; dsDNA, one strand shown
# T3 sequence: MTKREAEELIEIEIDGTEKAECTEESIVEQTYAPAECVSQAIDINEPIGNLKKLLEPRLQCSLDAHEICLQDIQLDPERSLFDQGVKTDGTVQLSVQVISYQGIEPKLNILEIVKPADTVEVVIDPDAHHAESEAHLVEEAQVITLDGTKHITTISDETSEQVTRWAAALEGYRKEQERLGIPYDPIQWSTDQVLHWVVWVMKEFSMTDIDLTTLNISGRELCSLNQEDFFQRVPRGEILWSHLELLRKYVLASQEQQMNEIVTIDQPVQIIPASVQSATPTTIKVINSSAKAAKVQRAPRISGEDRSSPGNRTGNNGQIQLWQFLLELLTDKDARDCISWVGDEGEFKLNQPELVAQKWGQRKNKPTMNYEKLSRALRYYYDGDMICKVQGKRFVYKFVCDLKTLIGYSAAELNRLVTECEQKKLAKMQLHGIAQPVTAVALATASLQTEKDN
# Summary of the method: as §1
# [4] = target: T4, ERG (Homo sapiens, UniProt P11308 1-479); settings: protein: recombinant; tags: N-terminal GST; dsDNA, one strand shown
# T4 sequence: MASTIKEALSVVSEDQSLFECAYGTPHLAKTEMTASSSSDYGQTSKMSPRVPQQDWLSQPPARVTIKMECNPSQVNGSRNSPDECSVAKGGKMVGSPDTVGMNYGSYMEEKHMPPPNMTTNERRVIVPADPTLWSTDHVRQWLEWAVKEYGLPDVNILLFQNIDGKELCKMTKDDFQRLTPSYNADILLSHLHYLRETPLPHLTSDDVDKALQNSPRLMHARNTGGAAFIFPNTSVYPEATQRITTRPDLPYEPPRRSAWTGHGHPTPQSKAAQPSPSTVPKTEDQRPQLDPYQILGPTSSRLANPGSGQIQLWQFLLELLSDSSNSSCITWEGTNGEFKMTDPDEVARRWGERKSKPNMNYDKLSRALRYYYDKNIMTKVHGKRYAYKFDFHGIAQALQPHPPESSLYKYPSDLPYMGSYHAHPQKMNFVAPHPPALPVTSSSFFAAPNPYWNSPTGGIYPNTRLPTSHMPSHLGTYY
# Summary of the method: as §1
# [5] = target: ELF1 (Homo sapiens, UniProt P32519 1-619); settings: protein: recombinant; tags: N-terminal GST; dsDNA, one strand shown
# ELF1, sequence (P32519 whole entry): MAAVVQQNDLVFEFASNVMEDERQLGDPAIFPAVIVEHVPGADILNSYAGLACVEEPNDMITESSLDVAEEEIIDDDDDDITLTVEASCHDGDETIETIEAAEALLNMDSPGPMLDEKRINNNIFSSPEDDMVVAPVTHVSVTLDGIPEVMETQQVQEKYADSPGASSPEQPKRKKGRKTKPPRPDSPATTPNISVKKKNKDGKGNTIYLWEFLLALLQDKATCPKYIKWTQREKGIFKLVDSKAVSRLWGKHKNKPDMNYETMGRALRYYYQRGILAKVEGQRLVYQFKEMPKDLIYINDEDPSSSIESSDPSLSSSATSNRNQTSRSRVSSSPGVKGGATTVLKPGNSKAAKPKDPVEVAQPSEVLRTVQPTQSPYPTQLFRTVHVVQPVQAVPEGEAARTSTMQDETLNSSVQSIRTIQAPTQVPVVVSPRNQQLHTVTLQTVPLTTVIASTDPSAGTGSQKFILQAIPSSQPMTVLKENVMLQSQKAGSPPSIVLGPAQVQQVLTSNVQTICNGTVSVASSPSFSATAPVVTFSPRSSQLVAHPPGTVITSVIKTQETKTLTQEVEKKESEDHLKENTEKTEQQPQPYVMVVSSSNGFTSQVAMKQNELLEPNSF
# Summary of the method: as §1
# [6] = target: T5, EHF (Homo sapiens, UniProt Q9NZC4 1-300); settings: protein: recombinant; tags: N-terminal GST; dsDNA, one strand shown
# T5 sequence: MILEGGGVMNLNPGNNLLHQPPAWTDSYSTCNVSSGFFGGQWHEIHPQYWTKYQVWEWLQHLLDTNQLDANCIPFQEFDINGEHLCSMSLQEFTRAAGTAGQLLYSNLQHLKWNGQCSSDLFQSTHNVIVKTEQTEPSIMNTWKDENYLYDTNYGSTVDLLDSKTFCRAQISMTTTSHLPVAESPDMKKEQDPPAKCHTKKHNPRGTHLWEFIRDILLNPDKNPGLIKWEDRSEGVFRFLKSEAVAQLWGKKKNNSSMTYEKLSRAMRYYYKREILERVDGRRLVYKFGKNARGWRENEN
# Summary of the method: as §1
# [7] = target: SPI1 (Homo sapiens, UniProt P17947 1-270); settings: protein: recombinant; tags: N-terminal GST; dsDNA, one strand shown
# Summary of the method: as §1
# [8] = target: SPIB (Homo sapiens, UniProt Q01892 1-262); settings: protein: recombinant; tags: N-terminal GST; dsDNA, one strand shown
# SPIB, sequence (Q01892 whole entry): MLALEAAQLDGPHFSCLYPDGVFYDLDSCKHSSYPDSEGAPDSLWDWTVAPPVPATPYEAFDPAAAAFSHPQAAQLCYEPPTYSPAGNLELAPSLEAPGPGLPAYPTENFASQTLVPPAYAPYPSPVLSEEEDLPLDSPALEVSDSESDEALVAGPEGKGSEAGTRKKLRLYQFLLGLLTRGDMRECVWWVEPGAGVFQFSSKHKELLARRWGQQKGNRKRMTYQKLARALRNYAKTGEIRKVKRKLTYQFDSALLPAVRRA
# Summary of the method: as §1
# [9] = target: T6, ELK3 (Homo sapiens, UniProt P41970 1-407); settings: protein: recombinant; tags: N-terminal GST; dsDNA, one strand shown
# T6 sequence: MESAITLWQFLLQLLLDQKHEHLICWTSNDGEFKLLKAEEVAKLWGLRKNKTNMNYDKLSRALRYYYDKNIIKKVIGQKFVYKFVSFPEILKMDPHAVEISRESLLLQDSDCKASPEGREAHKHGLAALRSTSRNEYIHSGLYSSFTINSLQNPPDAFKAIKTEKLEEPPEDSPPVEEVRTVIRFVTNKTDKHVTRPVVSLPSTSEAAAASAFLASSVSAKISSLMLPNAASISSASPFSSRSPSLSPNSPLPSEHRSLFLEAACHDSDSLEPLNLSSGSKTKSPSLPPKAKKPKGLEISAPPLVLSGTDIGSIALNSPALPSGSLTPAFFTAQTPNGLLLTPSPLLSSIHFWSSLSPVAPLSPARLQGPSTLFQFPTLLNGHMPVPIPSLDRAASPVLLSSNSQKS
# Summary of the method: as §1
# [10] = target: T7, FEV (Homo sapiens, UniProt Q99581 1-238); settings: protein: recombinant; tags: N-terminal GST; dsDNA, one strand shown
# T7 sequence: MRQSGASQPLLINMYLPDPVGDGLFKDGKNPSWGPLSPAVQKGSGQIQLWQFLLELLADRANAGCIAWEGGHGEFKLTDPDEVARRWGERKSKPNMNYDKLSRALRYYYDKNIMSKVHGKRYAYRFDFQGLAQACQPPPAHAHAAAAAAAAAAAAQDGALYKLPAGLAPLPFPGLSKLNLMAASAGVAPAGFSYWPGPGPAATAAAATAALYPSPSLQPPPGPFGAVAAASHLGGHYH
# Summary of the method: as §1
# [11] = target: ETV5 (Homo sapiens, UniProt P41161 1-510); settings: protein: recombinant; tags: N-terminal GST; dsDNA, one strand shown
# ETV5, sequence (P41161 whole entry): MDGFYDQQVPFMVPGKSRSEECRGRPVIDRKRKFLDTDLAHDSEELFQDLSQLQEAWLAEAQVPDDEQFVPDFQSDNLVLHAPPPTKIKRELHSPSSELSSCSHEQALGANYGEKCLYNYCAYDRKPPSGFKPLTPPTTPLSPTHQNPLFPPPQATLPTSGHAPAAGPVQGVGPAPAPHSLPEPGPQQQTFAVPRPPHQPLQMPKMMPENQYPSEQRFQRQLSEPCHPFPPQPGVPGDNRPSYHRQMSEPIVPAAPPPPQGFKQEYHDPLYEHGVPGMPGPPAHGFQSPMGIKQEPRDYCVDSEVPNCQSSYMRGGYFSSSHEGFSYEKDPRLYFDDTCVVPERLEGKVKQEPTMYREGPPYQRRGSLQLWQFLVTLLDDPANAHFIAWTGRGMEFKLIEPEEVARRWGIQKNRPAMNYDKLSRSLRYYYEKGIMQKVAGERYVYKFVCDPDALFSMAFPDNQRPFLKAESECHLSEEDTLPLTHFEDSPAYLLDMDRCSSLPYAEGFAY
# Summary of the method: as §1
# [12] = target: HSF1 (Homo sapiens, UniProt Q00613 1-529); settings: protein: recombinant; tags: N-terminal GST; chain copies: 3; dsDNA, one strand shown
# HSF1, sequence (Q00613 whole entry): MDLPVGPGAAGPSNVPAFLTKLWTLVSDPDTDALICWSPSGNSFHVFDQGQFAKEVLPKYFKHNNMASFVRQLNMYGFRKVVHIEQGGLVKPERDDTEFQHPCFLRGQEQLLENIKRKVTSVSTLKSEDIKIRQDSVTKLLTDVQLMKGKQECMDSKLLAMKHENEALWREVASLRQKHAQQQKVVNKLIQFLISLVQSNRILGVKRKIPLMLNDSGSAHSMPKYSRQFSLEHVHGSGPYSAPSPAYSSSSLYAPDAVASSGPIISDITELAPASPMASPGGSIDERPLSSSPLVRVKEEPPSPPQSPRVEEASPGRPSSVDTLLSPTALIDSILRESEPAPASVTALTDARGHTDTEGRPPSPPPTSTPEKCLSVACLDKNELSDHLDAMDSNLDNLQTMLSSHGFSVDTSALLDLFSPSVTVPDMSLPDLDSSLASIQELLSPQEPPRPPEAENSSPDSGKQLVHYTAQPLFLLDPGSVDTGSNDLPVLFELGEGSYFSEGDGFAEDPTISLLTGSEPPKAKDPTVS
# Summary of the method: as §1
# [13] = target: T8, SPIC (Homo sapiens, UniProt Q8N5J4 1-248); settings: protein: recombinant; tags: N-terminal GST; dsDNA, one strand shown
# T8 sequence: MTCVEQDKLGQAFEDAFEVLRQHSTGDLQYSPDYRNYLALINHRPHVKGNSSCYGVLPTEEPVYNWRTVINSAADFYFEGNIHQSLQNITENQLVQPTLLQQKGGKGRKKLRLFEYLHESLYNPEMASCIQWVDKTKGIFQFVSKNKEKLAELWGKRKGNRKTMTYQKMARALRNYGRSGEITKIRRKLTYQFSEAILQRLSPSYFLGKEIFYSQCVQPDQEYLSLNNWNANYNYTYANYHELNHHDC
# Summary of the method: as §1
# [14] = target: ELF4 (Homo sapiens, UniProt Q99607 1-663); settings: protein: recombinant; tags: N-terminal GST; dsDNA, one strand shown
# ELF4, sequence (Q99607 whole entry): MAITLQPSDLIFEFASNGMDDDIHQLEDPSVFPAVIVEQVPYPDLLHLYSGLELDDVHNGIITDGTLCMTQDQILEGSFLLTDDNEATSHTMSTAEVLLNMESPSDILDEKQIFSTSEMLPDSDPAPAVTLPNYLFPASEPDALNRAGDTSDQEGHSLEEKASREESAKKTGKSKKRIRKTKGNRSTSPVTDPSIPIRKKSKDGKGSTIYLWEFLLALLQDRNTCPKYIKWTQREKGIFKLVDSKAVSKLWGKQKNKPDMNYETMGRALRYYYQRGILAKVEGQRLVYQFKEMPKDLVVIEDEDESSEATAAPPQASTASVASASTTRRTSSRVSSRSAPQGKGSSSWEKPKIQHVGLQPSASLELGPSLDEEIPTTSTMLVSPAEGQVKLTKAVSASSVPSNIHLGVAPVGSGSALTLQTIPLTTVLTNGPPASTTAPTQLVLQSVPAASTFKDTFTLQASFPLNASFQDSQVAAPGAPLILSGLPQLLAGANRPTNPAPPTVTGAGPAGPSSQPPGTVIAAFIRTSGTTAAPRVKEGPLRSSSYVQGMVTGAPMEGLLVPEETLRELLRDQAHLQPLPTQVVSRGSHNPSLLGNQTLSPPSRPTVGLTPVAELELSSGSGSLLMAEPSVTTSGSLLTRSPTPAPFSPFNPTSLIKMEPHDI
# Summary of the method: as §1
# [15] = target: T9, ELK4 (Homo sapiens, UniProt P28324-2 1-405); settings: protein: recombinant; tags: N-terminal GST; dsDNA, one strand shown
# T9 sequence: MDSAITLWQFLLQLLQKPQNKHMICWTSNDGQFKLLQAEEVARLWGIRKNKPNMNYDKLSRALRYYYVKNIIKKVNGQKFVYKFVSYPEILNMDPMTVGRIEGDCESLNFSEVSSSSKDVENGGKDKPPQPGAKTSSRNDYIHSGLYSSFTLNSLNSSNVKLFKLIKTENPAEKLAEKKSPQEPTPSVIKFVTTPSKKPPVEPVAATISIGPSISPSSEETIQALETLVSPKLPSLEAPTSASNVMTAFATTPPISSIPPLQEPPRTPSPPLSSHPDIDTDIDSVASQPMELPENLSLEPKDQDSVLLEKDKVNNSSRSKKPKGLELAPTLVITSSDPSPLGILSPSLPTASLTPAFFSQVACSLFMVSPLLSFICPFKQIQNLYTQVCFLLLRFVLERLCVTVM
# Summary of the method: as §1
# [16] = target: T10, ETV2 (Homo sapiens, UniProt O00321 1-342); settings: protein: recombinant; tags: N-terminal GST; dsDNA, one strand shown
# T10 sequence: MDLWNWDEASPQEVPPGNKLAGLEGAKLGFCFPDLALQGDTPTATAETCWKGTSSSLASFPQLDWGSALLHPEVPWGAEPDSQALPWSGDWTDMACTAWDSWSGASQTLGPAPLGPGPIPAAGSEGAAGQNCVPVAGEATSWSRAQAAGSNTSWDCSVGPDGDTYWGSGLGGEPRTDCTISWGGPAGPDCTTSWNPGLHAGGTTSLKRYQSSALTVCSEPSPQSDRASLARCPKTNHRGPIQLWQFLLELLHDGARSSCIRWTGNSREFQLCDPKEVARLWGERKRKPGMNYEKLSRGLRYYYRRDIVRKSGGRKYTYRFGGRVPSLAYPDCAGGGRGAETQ
# Summary of the method: as §1
# [17] = target: T11, ELF3 (Homo sapiens, UniProt P78545 1-371); settings: protein: recombinant; tags: N-terminal GST; dsDNA, one strand shown
# T11 sequence: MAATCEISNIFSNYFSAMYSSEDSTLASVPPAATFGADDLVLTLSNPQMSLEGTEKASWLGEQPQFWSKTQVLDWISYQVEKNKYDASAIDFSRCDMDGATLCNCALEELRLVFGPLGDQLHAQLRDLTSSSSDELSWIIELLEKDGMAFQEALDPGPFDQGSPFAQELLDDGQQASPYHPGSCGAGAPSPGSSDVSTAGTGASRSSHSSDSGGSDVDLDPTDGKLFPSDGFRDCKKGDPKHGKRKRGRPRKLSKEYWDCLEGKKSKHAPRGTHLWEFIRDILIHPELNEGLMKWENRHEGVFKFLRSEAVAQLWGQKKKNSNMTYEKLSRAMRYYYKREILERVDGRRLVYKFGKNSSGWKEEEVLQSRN
# Summary of the method: as §1
# [18] = target: CRX (Homo sapiens, UniProt O43186 1-299); settings: protein: recombinant; tags: N-terminal GST; dsDNA, one strand shown
# CRX, sequence (O43186 whole entry): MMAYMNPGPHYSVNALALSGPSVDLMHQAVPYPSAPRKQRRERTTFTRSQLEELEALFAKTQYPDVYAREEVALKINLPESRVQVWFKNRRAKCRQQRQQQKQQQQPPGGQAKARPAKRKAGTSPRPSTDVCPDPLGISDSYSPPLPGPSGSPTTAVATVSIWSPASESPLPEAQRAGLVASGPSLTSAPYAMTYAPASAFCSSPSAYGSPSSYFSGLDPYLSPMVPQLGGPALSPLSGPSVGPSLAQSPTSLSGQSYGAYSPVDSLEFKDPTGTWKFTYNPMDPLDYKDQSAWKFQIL
# Summary of the method: as §1
# [19] = target: ETV1 (Homo sapiens, UniProt P50549 1-477); settings: protein: recombinant; tags: N-terminal GST; dsDNA, one strand shown
# ETV1, sequence (P50549 whole entry): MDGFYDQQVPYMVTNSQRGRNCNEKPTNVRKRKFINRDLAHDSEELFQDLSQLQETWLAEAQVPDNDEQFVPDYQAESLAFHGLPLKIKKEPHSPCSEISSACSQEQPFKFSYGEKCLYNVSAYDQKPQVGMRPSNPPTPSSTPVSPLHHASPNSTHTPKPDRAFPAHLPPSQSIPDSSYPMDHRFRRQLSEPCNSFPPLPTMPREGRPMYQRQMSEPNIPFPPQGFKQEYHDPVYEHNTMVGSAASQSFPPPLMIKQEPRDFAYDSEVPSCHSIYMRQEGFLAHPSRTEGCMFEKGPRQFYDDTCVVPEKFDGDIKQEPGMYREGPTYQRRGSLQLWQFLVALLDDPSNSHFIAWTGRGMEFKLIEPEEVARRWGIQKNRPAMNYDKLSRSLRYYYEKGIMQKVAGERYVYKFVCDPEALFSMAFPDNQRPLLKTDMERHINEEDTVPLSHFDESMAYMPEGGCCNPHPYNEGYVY
# Summary of the method: as §1
sequence,measurement,setting,value
TATCCC,binding signal,[1],"1.63 fold enrichment (6-mer frequency, TF over GST control)"
same,binding signal,[2],"1.65 fold enrichment (6-mer frequency, TF over GST control)"
same,binding signal,[3],"1.53 fold enrichment (6-mer frequency, TF over GST control)"
same,binding signal,[4],"1.58 fold enrichment (6-mer frequency, TF over GST control)"
same,binding signal,[5],"1.57 fold enrichment (6-mer frequency, TF over GST control)"
same,binding signal,[6],"1.52 fold enrichment (6-mer frequency, TF over GST control)"
same,binding signal,[7],"1.36 fold enrichment (6-mer frequency, TF over GST control)"
same,binding signal,[8],"1.54 fold enrichment (6-mer frequency, TF over GST control)"
same,binding signal,[9],"1.56 fold enrichment (6-mer frequency, TF over GST control)"
same,binding signal,[10],"1.59 fold enrichment (6-mer frequency, TF over GST control)"
same,binding signal,[11],"1.64 fold enrichment (6-mer frequency, TF over GST control)"
same,binding signal,[12],"1.61 fold enrichment (6-mer frequency, TF over GST control)"
same,binding signal,[13],"1.6 fold enrichment (6-mer frequency, TF over GST control)"
same,binding signal,[14],"1.54 fold enrichment (6-mer frequency, TF over GST control)"
same,binding signal,[15],"1.64 fold enrichment (6-mer frequency, TF over GST control)"
same,binding signal,[16],"1.44 fold enrichment (6-mer frequency, TF over GST control)"
same,binding signal,[17],"1.83 fold enrichment (6-mer frequency, TF over GST control)"
same,binding signal,[18],"2.22 fold enrichment (6-mer frequency, TF over GST control)"
same,binding signal,[19],"1.39 fold enrichment (6-mer frequency, TF over GST control)"

# Reference: paper PMC7862700, “An all-to-all approach to the identification of sequence-specific readers for epigenetic DNA modifications on cytosine”
